Results reported in PubChem BioAssay AID1159580 (chemical genetic matrix, 2015).
“And” between values parts separate entries of the source, which are not always exact repeats. Equal entries are not always repeated. The whole screen tested about 5,500 compounds, of which about 2,000 (36%) were called active. Inconclusive results (about 18%) are left out. Rule as the data show it: active = normalized growth mostly below about 0.91 (no sharp cut-off); inconclusive = no clear call, values can overlap the other calls; inactive = mostly above about 0.92. The list shows a part of the results.

Test: chemical genetic growth profiling, strain panel (AID 1159580);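 also: tested at 20 µM; growth read once vehicle control cultures reached saturation at 30 °C; 1 = growth at the plate median or of vehicle wells; lower values mean less growth of the strain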
Settings: S. cerevisiae deletion strains, growth OD

Measured: normalized growth

C[N+]1(CCCCC[N+]2(C)CCCC2)CCCC1
inactive: locus YAL013W, strain DEP1, hits give low values 1 and 0.986 | locus YAL021C, strain ccr4, hits give low values 0.99 | locus YAL026C, strain drs2, hits give low values 0.995 | locus YAL030W, strain snc1, hits give low values 1 | locus YAL040C, strain CLN3, hits give low values 0.976 | locus YBL061C, strain skt5, hits give low values 0.998 | locus YBR009C, strain hhf1, hits give low values 1 | locus YBR021W, strain FUR4, hits give low values 1.01 | locus YBR023C, strain chs3, hits give low values 0.989 | locus YBR171W, strain sec66, hits give low values 1 | locus YBR229C, strain ROT2, hits give low values 1.01 | locus YBR231C, strain swc5, hits give low values 0.986 | locus YBR279W, strain paf1, hits give low values 0.993 | locus YCL011C, strain gbp2, hits give low values 0.993 | locus YCL016C, strain dcc1, hits give low values 0.993 | locus YCL029C, strain bik1, hits give low values 1.04 | locus YCL061C, strain MRC1 (second series), hits give low values 0.994 | locus YCL061C, strain MRC1, hits give low values 0.995 | locus YCL069W, strain vba3, hits give low values 1 | locus YCR088W, strain abp1, hits give low values 0.999 | locus YDL005C, strain med2, hits give low values 0.983 | locus YDL035C, strain GPR1, hits give low values 1.01 | locus YDL040C, strain nat1, hits give low values 0.989 | locus YDL074C, strain BRE1, hits give low values 1.02 | locus YDL101C, strain DUN1, hits give low values 1.01 | locus YDL134C, strain PPH21, hits give low values 1.01 | locus YDL185W, strain tfp1, hits give low values 1.01 | locus YDL192W, strain arf1, hits give low values 1.02 | locus YDR001C, strain nth1, hits give low values 1 | locus YDR069C, strain doa4, hits give low values 0.995 | locus YDR101C, strain arx1, hits give low values 1.01 | locus YDR137W, strain rgp1, hits give low values 1.04 | locus YDR150W, strain NUM1, hits give low values 1 | locus YDR159W, strain sac3, hits give low values 0.991 | locus YDR162C, strain NBP2, hits give low values 1.01 | locus YDR195W, strain ref2 0.922 | locus YDR297W, strain sur2, hits give low values 1.01 | locus YDR318W, strain mcm21, hits give low values 1.02 | locus YDR334W, strain swr1, hits give low values 0.991 | locus YDR335W, strain msn5, hits give low values 0.991 | locus YDR363W, strain ESC2, hits give low values 0.985 | locus YDR388W, hits give low values 1.01 | locus YDR392W, strain spt3, hits give low values 1.01 | locus YDR502C, strain sam2, hits give low values 1.01 | locus YEL003W, strain gim4, hits give low values 0.997 | locus YEL037C, strain rad23, hits give low values 0.994 | locus YEL061C, strain CIN8 (second series), hits give low values 0.991 | locus YEL061C, strain CIN8, hits give low values 1 | locus YER002W, strain NOP16, hits give low values 1.01 | locus YER015W, strain faa2, hits give low values 0.993 | locus YER016W, strain bim1, hits give low values 0.995 | locus YER110C, hits give low values 1.02 | locus YER111C, strain swi4, hits give low values 0.983 | locus YER155C, strain BEM2 (second series), hits give low values 0.996 | locus YER155C, strain BEM2, hits give low values 0.997 | locus YER167W, strain BCK2, hits give low values 1 | locus YFR010W, strain ubp6, hits give low values 0.998 | locus YGL078C, strain dbp3, hits give low values 1.01 | locus YGL086W, strain mad1, hits give low values 0.996 | locus YGL167C, strain pmr1, hits give low values 1 | locus YGL173C, strain kem1, hits give low values 1 | locus YGL227W, strain vid30, hits give low values 0.984 | locus YGL240W, strain doc1, hits give low values 0.988 | locus YGL248W, strain PDE1, hits give low values 1.02 | locus YGL253W, strain hxk2, hits give low values 0.987 | locus YGR078C, strain PAC10, hits give low values 1.02 | locus YGR135W, strain pre9, hits give low values 1.01 | locus YGR229C, strain SMI1, hits give low values 1.01 | locus YGR252W, strain gcn5, hits give low values 1 | locus YHR013C, strain ard1, hits give low values 0.962 | locus YHR027C, strain rpn1, hits give low values 0.998 | locus YHR030C, strain SLT2, hits give low values 1.01 | locus YHR079C, strain IRE1 (second series), hits give low values 1.02 | locus YHR094C, strain hxt1, hits give low values 1.01 | locus YHR129C, strain ARP1, hits give low values 1.01 | locus YHR142W, strain chs7, hits give low values 0.997 | locus YHR200W, strain rpn10, hits give low values 1 | locus YIL066C, strain RNR3, hits give low values 1.01 | locus YIL073C, strain SPO22, hits give low values 1.05 | locus YIL125W, strain kgd1, hits give low values 1.02 | locus YIR030C, strain dcg1, hits give low values 1.01 | locus YJL092W, strain hpr5, hits give low values 0.997 | locus YJL095W, strain BCK1 (second series), hits give low values 0.993 | locus YJL095W, strain BCK1, hits give low values 1.03 | locus YJL115W, strain asf1, hits give low values 0.988 | locus YJL129C, strain trk1, hits give low values 0.992 | locus YJL134W, strain LCB3, hits give low values 1 | locus YJL154C, strain vps35, hits give low values 0.995 | locus YJL164C, strain tpk1, hits give low values 0.995 | locus YJL166W, strain qcr8, hits give low values 0.999 | locus YJL168C, strain set2, hits give low values 1.01 | locus YJL187C, strain SWE1 (second series), hits give low values 1.02 | locus YJL187C, strain SWE1, hits give low values 1
